Bioassay records from PubChem BioAssay.
Hits are enriched below; roughly 18% of the tested compounds scored in any of these assays.
DT40 TDP1 CPT – DT40-hTDP1 cell growth loss with CPT; chicken DT40 Tdp1-/-;hTDP1 cells + 20 nM CPT, ATP luminescence, 48 h; Potency, µM (top dose mostly 46.2 µM), for the others: top-dose activity change, negative = growth inhibition, usual class: inhibitors; actives 12% (n = 420,000); AID 686979; also: potency is read from the fitted curve at half-maximal effect; nearly all actives have a fitted effect of over 55% in size
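Chicken DT40 Tdp1-/- cells stably complemented with human TDP1 were seeded at 400 cells/well in medium containing 20 nM camptothecin, exposed to pin-transferred compounds, and grown at 37 °C for at least 48 hr. Viability was read as ATP luminescence.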
LDHA inh – inhibitors of human lactate dehydrogenase A. purified LDHA, NADH/diaphorase-resazurin fluorescence; hits give low values. activity change, % (values are at about 110 or 230 µM). actives 0.15% (n = 480,000). AID 1347041; in the data active = activity change below about -30%; inconclusive = mostly about -25% to -30%;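 also: plate controls were DMSO wells for no effect and wells without enzyme for full effect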
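Human LDH5 at 2 nM final in Tris HCl pH 7.4 with 0.06 mM NADH and 0.2 mM pyruvate, reacted 5 minutes at room temperature. Remaining NADH coupled via diaphorase/resazurin; resorufin fluorescence read at 0 and 20 minutes, normalized to enzyme-free and DMSO wells.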
RORgamma inh – blocks mouse ROR gamma transcriptional activity; P51450; Drosophila S2 Gal4-RORgamma UAS-luciferase reporter, 20 h; Potency, µM (titrated, usually from 53.6 µM), for the others: at the top dose activity change, negative = inhibition, usual class: inhibitors; actives 5.4% (n = 310,000); also: potency is read from the fitted curve at half-maximal effect; nearly all actives have a fitted effect of over 60% in size
Target sequence (P51450 whole entry, looked up, the tested form may be a part): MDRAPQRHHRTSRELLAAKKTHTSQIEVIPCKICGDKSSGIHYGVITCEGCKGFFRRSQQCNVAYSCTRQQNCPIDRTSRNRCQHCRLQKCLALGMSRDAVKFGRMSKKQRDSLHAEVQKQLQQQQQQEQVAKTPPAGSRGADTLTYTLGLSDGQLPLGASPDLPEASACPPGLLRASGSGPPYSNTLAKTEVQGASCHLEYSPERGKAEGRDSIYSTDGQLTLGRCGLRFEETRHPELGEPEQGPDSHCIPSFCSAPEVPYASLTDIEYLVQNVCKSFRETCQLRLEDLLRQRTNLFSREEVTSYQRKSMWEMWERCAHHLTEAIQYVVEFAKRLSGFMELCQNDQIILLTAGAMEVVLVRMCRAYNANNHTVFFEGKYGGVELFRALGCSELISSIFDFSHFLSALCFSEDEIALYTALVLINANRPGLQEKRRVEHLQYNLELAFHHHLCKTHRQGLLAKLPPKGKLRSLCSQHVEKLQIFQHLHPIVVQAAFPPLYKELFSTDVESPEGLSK
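Drosophila S2 cells stably expressing Gal4-DBD/mouse RORγ fusion under metallothionein promoter plus UAS-luciferase; compound 1 h, then 700 uM CuSO4 induction for 20 h at ambient temperature; inhibition read as reduced luminescence.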
Gal4-VP16 FLuc – Gal4-VP16 reporter inhibition counter-screen | actives 3.5% (n = 310,000) | Drosophila S2 Gal4-VP16 UAS-luciferase, luminescence, 20 h | Potency, µM (highest dose often 53.6 µM), for the others: at the highest dose activity, negative = inhibition, hits mostly inhibitors;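 also: Gal4-VP16 expression switched on by copper sulfate through the metallothionein promoter; potency is read from the fitted curve at half-maximal effect; nearly all actives have a fitted effect of over 50% in size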
IL-1B inflam inh – inhibitors of inflammasome signaling (IL-1 beta secretion); activity change, % at 57.5 µM; THP-1 LPS/ATP IL-1B secretion, AlphaLISA, 16 h; hits give low values; actives 4.7% (n = 360,000); in the data active = activity change below about -50%; inconclusive = mostly about -30% to -49%
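Secreted IL-1B measured by AlphaLISA bead assay after 16 h compound exposure of THP-1 cells; compounds (final up to 57.5 uM) added 1 h before LPS (250 ng/mL) and ATP (1.25 mM) stimulation; lower signal means less secretion.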
TDP1 cell noCPT – qHTS for Inhibitors of human tyrosyl-DNA phosphodiesterase 1 (TDP1): qHTS in cells in absence of CPT | DT40 Tdp1-/- hTDP1 cells, no CPT, ATP luminescence, 48 h | Potency, µM (highest dose often 46.2 µM), for inactives: at the top dose activity change, negative = growth inhibition, usual class: inhibitors | actives 15% (n = 420,000) | AID 686978, 2013; also: potency is read from the fitted curve at half-maximal effect; nearly all actives have a fitted effect of over 55% in size
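Stably hTDP1-transfected Tdp1-null chicken DT40 cells were treated with library compounds minus camptothecin and grown for at least 48 hr at 37 °C, after which cellular ATP was quantified by luminescence.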
* = called active by the depositor; ? = inconclusive; · = no result shown; [ ] = dose if it differs, or a comment. Unless noted, calls follow the shape of the dose curve; as a rule, active = well fitted curve in the direction sought with a large enough effect; inconclusive = small, poorly fitted or top-dose-only effect, or another doubt; inactive = no such curve, though single readings can be large; an effect the other way counts as inactive or inconclusive. Unless noted, % is scaled to controls: 0 for no effect and ±100 for the full control effect.

SMILES	DT40 TDP1 CPT	LDHA inh	RORgamma inh	Gal4-VP16 FLuc	IL-1B inflam inh	TDP1 cell noCPT
O=C(NN1CCN(Cc2ccccc2Cl)CC1)c1ccc(Cl)cc1	?	1	2%	0%	7	12µM*
O=C(Nc1ccc(Cl)cc1)N1CCN(CCc2ccncc2)CC1	·	4	·	·	·	·
CCN(CC)CCCNc1ccc2ncn3c4ccc(O)cc4c(=O)c1c23	0.15µM*	28	·	·	-93*	0.15µM*
CCOc1ccc(C(=O)N2CCN(Cc3cc(=O)n4nc(-c5cccc(OC)c5)sc4n3)CC2)cc1	?	3	·	·	·	21µM*
Cc1c(C(=O)NCc2ccc3c(c2)OCO3)oc2ccc(S(=O)(=O)N3CCC(C)CC3)cc12	15µM*	-2	6%	3%	78	15µM*
COC(=O)c1ccc(Cl)cc1NC(=O)NC(C)c1c(-n2cccc2)sc(C)c1C (configuration not stated)	?	-4	·	·	·	?
O=C(Nc1nnc(-c2ccncc2)o1)c1ccc(Br)s1	15µM*	2	0.89µM*	1.1µM*	50	13µM*
O=C1NN(c2ccc(F)cc2)C(=O)/C1=C\C=C\c1ccco1	?	-3	1.1µM*	?	4	?
CN(C(=O)c1cccc(NC(=O)Cc2cccc(NC(=O)C3CCN(C(=O)CCc4ccccc4)CC3)c2)c1)C1CC1	-96%	0	·	·	-17	23µM*
CCN1CCN(c2ccc(NC(=O)c3ccc4c(c3)[nH]c(=O)n4Cc3ccc(F)cc3)cc2)CC1	18µM*	2	23%	-7%	29	29µM*
CC1CCN(C(=O)CCN2C(=O)C3C4C=CC(C4)C3C2=O)CC1 (configuration not stated)	15%	-5	0%	-6%	9	-4%
O=C(NCC(F)(F)F)c1cccc(NC(=O)c2cccc3cccnc23)c1	·	-1	·	·	·	·
CC(C)CCOc1cccc(OCC(=O)Nc2ccncc2)c1	?	-3	?	8.9µM*	-23	13µM*
CCCN(CC(=O)Nc1ccc(Cl)cc1Cl)C(=O)/C=C/c1ccco1	?	-7	?	-4%	-24	16µM*
CCCCC(C)(O)C/C=C/[C@H]1[C@H](O)CC(=O)[C@@H]1CCCCCCC(=O)O (some centres not stated)	7%[4.12 µM]	·	-14%	-15%	·	12%[4.12 µM]
O=C(NCCC1=CCCCC1)c1ccc2c(=O)n3c(nc2c1)CCCCC3	?	-1	6%	7%	3	?
Cc1nn2c(C(F)F)cc(-c3ccc(F)cc3)nc2c1Br	·	7	·	·	·	·
COc1ccc(-c2nsc(SCC(=O)Nc3ccc4c(c3)OCO4)n2)cc1	?	-1	?	?	27	?
CC(=O)c1ccc(Nc2nc(C(N)Cc3ccc(N)cc3)cs2)cc1 (configuration not stated)	?	-3	·	·	-12	?
Cc1cc(C)c2nc(C)cc(C(=O)O)c2c1	·	1	·	·	·	·
O=S(=O)(Nc1nc2ccccc2nc1N1CCc2ccccc2C1)c1ccc(Br)cc1	?	1	7.9µM*	?	13	18µM*
CCc1cc2c(Sc3ccc(C(F)(F)F)cn3)ncnc2s1	·	2	·	·	·	·
CCCOc1ccc(Cc2c(Cl)nc(SC)nc2N(C)C)cc1	?	4	?	5µM*	-26	15µM*
Cc1cc(C(=O)OCC(=O)c2ccc3ccccc3c2)c2ccccc2n1	·	1	·	·	·	·
O=C(Cc1ccccc1)Nc1ccc(NC(=S)NC(=O)c2ccccc2)cc1	-23%	1	-36%	-18%	-22	?
C/C=C/COc1nc2c(c(=O)n(C)c(=O)n2C)n1C	23µM*	-2	-3%	-14%	-6	15µM*
O=C(CCN1C(=O)/C(=C/c2ccc(F)cc2)SC1=S)NCCc1ccc(O)cc1	-13%	-14	3%	-9%	3	?
COC(=O)c1cc(C(=O)NCCN2C(=O)S/C(=C\c3cccs3)C2=O)cc([N+](=O)[O-])c1	?	-5	30%[10 µM]	-10%	-12	?
